# Calls of active or inactive are those of the source.
# Tests used:
# [1] = system: Plasmodium falciparum Sir2 (PF13_0152, Sir2A); assay: Plasmodium falciparum Sir2A binding compounds – biochemical, small-molecule microarray, 635 nm fluorescence, primary screen (AID 1098); conditions: fluorescence 635 nm, higher = more signal;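 also: score merges spot fluorescence intensity with its signal-to-noise ratio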
# [2] = probe aDKK1 binding to arrayed compounds – biochemical, biotinylated probe, 635/667 nm fluorescence, primary screen (AID 1099); conditions: small-molecule microarray, higher = more signal;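 also: score merges 667nm spot fluorescence with signal to noise across triplicate slides; reference of the scale not given here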
# [3] = probe aCHRDL2 binding to arrayed compounds – biochemical, biotinylated probe, 635/667 nm fluorescence, primary screen (AID 1100); conditions: small-molecule microarray, higher = more signal
# [4] = change in splice reporter luminescence, either direction, cell-based, HEK293, spliceosome inhibition project, primary screen (AID 1101); conditions: HEK293 splicing luciferase reporter, 24 h, higher = more signal, called active from +8 up or from −8 down;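 also: HEK293 cells carrying a splicing-competent luciferase reporter gene; test concentration not given here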
# [5] = target: Fibroblast growth factor 10 (Homo sapiens) (UniProt O15520); assay: compounds binding fibroblast growth factor 10 – biochemical, small-molecule microarray, 635 nm fluorescence, primary screen (AID 1102); conditions: FGF10 binding, fluorescence 635 nm, higher = more signal
# Sequence of Fibroblast growth factor 10 (Homo sapiens) (O15520 whole entry, looked up): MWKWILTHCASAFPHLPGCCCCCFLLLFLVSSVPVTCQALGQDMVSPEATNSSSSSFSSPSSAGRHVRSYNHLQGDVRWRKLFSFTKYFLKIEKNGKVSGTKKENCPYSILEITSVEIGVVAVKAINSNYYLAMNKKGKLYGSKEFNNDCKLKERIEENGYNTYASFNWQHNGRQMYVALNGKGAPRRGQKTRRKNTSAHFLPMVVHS
# [6] = system: glycogen synthase kinase-3 (GSK3A per assay name; protocol says GSK3B); assay: compounds binding glycogen synthase kinase-3 – biochemical, small-molecule microarray, 635 nm fluorescence, GSK3A, primary screen (AID 1103); conditions: fluorescence 635 nm, higher = more signal; also: the record names both GSK3A and GSK3B
# [7] = target: Epidermal growth factor receptor (Homo sapiens) (UniProt P00533); assay: compounds binding epidermal growth factor receptor – biochemical, small-molecule microarray, 635 nm fluorescence, primary screen (AID 1104); conditions: EGFR binding, higher = more signal;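 also: score merges 667 nm emission intensity with spot signal to noise over triplicate slides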
# Sequence of Epidermal growth factor receptor (Homo sapiens) (P00533 whole entry, looked up): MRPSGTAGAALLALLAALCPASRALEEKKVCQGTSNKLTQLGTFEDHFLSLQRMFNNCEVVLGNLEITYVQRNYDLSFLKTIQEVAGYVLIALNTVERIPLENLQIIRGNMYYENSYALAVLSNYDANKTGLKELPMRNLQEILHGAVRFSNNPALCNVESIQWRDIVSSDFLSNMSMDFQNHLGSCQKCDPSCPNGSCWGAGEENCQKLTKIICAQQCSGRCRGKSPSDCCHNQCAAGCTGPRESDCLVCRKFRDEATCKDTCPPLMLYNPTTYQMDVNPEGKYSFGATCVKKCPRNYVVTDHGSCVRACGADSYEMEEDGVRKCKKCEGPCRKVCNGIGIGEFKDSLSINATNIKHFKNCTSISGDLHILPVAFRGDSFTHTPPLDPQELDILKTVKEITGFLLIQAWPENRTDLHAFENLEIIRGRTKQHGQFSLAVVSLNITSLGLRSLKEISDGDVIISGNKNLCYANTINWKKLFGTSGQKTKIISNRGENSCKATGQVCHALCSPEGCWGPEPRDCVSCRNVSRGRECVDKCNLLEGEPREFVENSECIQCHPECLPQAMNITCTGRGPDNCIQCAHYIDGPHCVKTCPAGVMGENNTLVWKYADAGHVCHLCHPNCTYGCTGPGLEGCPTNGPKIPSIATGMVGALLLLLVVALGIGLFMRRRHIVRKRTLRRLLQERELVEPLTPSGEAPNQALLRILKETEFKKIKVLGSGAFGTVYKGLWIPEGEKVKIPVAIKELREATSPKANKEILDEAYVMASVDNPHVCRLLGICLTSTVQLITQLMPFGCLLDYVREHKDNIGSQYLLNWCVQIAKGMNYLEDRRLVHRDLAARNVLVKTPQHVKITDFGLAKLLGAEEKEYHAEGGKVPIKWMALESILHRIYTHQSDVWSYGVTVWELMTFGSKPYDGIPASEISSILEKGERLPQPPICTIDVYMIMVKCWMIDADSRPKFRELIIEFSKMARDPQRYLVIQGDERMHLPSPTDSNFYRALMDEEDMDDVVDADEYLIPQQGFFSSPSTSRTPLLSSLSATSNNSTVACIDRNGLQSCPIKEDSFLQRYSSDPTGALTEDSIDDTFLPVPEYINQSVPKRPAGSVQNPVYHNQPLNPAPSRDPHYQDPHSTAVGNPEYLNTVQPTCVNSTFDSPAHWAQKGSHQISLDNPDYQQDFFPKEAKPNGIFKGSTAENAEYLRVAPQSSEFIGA
# [8] = target: Follistatin-related protein 3 (Homo sapiens) (UniProt O95633); assay: compounds binding follistatin-related protein 3 – biochemical, small-molecule microarray, 635 nm fluorescence, primary screen (AID 1105); conditions: FSTL3 binding, higher = more signal;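 also: score merges emission near 667 nm and signal to noise per printed spot across three slides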
# Sequence of Follistatin-related protein 3 (Homo sapiens) (O95633 whole entry, looked up): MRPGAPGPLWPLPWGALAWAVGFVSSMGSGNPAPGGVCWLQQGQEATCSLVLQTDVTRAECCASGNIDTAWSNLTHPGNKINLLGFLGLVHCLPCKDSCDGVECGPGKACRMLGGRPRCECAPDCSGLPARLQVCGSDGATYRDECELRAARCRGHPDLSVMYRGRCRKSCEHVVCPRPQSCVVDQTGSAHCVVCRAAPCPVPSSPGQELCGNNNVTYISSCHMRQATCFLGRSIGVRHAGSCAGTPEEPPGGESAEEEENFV
# [9] = target: Dickkopf-related protein 1 (Homo sapiens) (UniProt O94907); assay: small molecules binding DKK1 protein – biochemical, small-molecule microarray, 635 nm fluorescence scan, primary screen (AID 1106); conditions: higher = more signal;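 also: score merges emission near 667 nm with signal to noise over three replicate slides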
# Sequence of Dickkopf-related protein 1 (Homo sapiens) (O94907 whole entry, looked up): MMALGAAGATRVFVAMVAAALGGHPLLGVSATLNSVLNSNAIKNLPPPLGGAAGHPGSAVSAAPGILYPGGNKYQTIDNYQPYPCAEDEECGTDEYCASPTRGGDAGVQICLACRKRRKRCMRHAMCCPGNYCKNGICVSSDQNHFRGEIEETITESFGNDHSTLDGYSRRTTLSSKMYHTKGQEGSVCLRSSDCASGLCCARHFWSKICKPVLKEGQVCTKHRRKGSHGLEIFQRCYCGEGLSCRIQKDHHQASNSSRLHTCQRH
# [10] = system: Inhibin beta A chain (activin A); assay: small molecules binding activin A – biochemical, small-molecule microarray, 635 nm fluorescence scan, primary screen (AID 1107); conditions: INHBA, higher = more signal;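 also: mouse activin A protein probed at 4.33 µg/mL on printed slides; score merges bound-protein fluorescence near 667 nm with spot signal-to-noise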
Structure (SMILES),composite z-score [1],composite z-score [2],composite z-score [3],z-score [4],composite z-score [5],composite z-score [6],composite z-score [7],composite z-score [8],composite z-score [9],composite z-score [10]
COC(=O)C1=CC(CCCO)=CC(C2CC2)N(Cc2cccc(OC(F)(F)F)c2)C=C1C(=O)OC (stereo not given),1.19,0.0765,0.234,0.449 (inactive),0.107,-0.363,-0.659,0.315,-0.59,0.674
COCCOC(=O)N1C(=O)[C@@]2(c3cc(C#CCC(C(=O)OC)C(=O)OC)ccc31)[C@H](C(=O)N1CCCCCCC1)[C@H]1C(=O)O[C@H](c3ccccc3)[C@H](c3ccccc3)N1[C@@H]2c1ccccc1OCCO,1.61,2.62,1.59,-0.815 (inactive),0.547,1.32,0.893,1.67,0.987,1.96
COC(=O)C(CC#Cc1ccc2c(c1)[C@]1(C(=O)N2)[C@H](c2ccc(O)cc2)N2[C@H](c3ccccc3)[C@H](c3ccccc3)OC(=O)[C@H]2[C@@H]1C(=O)N1CCc2cc(OC)c(OC)cc2C1)C(=O)OC,1.38,0.505,0.724,-0.541 (inactive),0.817,1.32,0.708,1.29,1.06,-0.0531
CCCC[C@@H](O)C1=C(COC)Cn2c(=O)n(-c3ccccc3)c(=O)n2[C@H]1CO,-0.0092,-0.399,-0.318,-0.446 (inactive),0.035,0.0617,-0.464,-0.0013,-0.184,0.749
CC(C)C(=C=CC[C@@H](O)c1ccc(OCCO)cc1)CCO,0.959,-0.233,0.0776,-0.35 (inactive),0.688,-0.579,-0.395,0.196,-0.117,0.516
CCC[C@@H]1[C@@H](Sc2ccccc2)[C@@H](C(=O)O)[C@H](c2ccc(C)cc2)N1S(=O)(=O)c1ccc(C)cc1,1.05,0.505,0.284,-0.114 (inactive),1.25,1.36,0.163,1.34,0.188,0.267
NC(=O)NCC#Cc1ccc2c(c1)[C@]1(C(=O)N2)[C@H](C(=O)Nc2nc3ccccc3s2)[C@H]2C(=O)O[C@H](c3ccccc3)[C@H](c3ccccc3)N2[C@@H]1c1ccc(OCCO)cc1,-0.478,0.738,1.13,1.37 (inactive),0.253,-0.95,0.0294,0.559,-0.52,0.765
Cc1ccc(F)cc1S(=O)(=O)N[C@@H]1CCN(Cc2ccc3c(c2)OCO3)C1,0.0014,-0.247,-0.289,-0.0924 (inactive),-0.24,-0.191,0.0122,-0.272,0.537,0.528
COCCOC(=O)N1C(=O)[C@@]2(c3cc(C#Cc4ccc(OC)cc4)ccc31)[C@H](c1ccc(OCCO)cc1)N1[C@H](c3ccccc3)[C@H](c3ccccc3)OC(=O)[C@H]1[C@@H]2C(=O)N1CCCCCCC1,1.7,2.22,1.36,-1.58 (inactive),0.821,1.24,0.719,1.52,1.29,1.65
CN1C(=O)[C@]2(CCS(=O)(=O)c3ccccc3)N=C(c3ccc(OCCCO)cc3)O[C@@H]2c2ccccc21,1.38,0.0991,0.89,-0.674 (inactive),0.458,1.33,-0.0528,0.669,0.367,0.3
COCCCNC(=O)[C@@H]1c2ccccc2C(=O)N(Cc2cc(C(F)(F)F)cc(C(F)(F)F)c2)[C@H]1c1ccc(CO)cc1,-1.09,1.15,0.291,-0.475 (inactive),-0.0413,0.0135,-0.301,0.142,0.346,0.92
Cc1ccccc1C(O)C1C=CC2C(=O)N(c3ccccc3)C(=O)C2N1Nc1ccccc1F (stereo not given),1.31,0.938,1.23,0.476 (inactive),0.77,0.45,0.153,0.836,-0.6,1.04
Cc1ccc(S[C@]2(C(=O)NCCCN(C)C)CC(=O)N(Cc3ccccc3Cl)[C@@H]2c2ccc(CO)cc2I)cc1,-0.393,0.844,0.864,-1.53 (inactive),-1.29,-1.19,-1.3,-0.551,-1.39,1.4
C[N+](C)(C)CCCCCCNC(=O)[C@H]1C[C@H]2C(=O)NCC(=O)N2[C@H]1c1cccc(OCCO)c1,1.75,-0.149,0.0218,-0.34 (inactive),0.439,0.548,0.228,0.969,1.28,0.169
COCCCNC(=O)[C@@]1(Sc2ccc(C)cc2)CC(=O)N(C2CCCCC2)[C@@H]1c1ccc(CO)cc1I,1.06,0.79,0.629,-0.924 (inactive),1.01,1.28,0.549,1.38,0.216,-0.148
CC(C)C[C@@H]1NC(=O)[C@H]2C[C@@H](C(=O)NCCCCCCNC(=O)CS)[C@@H](c3ccc(O)cc3)N2C1=O,1.47,-0.0603,-0.121,-0.0594 (inactive),1.13,1.25,1.08,1.03,0.868,-1.17

Structure (SMILES),composite z-score [1],composite z-score [2],composite z-score [3],z-score [4],composite z-score [5],composite z-score [6],composite z-score [7],composite z-score [8],composite z-score [9],composite z-score [10]
O=C1C2C=CC(C(O)C(c3ccccc3)c3ccccc3)N(Nc3ccccc3)C2C(=O)N1c1ccccc1 (stereo not given),1.46,0.467,0.741,-0.384 (inactive),0.68,1.32,0.385,1.44,-0.42,0.221
CN1C(=O)[C@]2(CCC(=O)OC(C)(C)C)N=C(c3ccc(OCCCO)cc3)O[C@@H]2c2ccccc21,1.14,-0.0732,0.651,-0.432 (inactive),1.38,1.29,-0.0099,0.659,0.297,0.643
CCOC(=O)C[C@H]1[C@H](OC(=O)c2ccc(-c3ccccc3)cc2)[C@@H](NC(=O)CC(C)C)c2cc(OCCCO)ccc2N1C(=O)Cc1ccc(OC)cc1,-0.146,0.448,0.624,-0.463 (inactive),0.22,0.0434,-0.263,-0.195,-0.204,-0.353
C=CCOC(=O)[C@H]1[C@@H]2C(=O)O[C@@H](c3ccccc3)[C@@H](c3ccccc3)N2[C@@H](c2ccc(OCCOC(=O)[C@H]3C[C@H]4C(=O)NCC(=O)N4[C@H]3c3ccc(O)cc3)cc2)[C@]12C(=O)Nc1ccc(I)cc12,1.41,-0.144,-0.335,0.0882 (inactive),0.669,0.821,0.63,0.915,1.12,0.236
CC(C)CNC(=O)[C@@H]1c2ccccc2C(=O)N(C(C)C)[C@H]1c1ccc(CO)cc1,1.36,0.0026,0.763,-1.26 (inactive),-0.787,-0.221,-0.5,-0.573,-0.382,0.849
CCOC(=O)C1=CC[C@@H](c2ccc(F)cc2)N(S(=O)(=O)c2ccc(C)cc2)[C@H]1c1ccc([N+](=O)[O-])cc1,0.681,0.0684,0.373,-0.689 (inactive),0.914,0.988,-0.24,0.485,-0.453,0.537
COc1ccc(C(O)C2C=CC3C(=O)N(C)C(=O)C3N2Nc2ccc([N+](=O)[O-])cc2[N+](=O)[O-])cc1OCc1ccccc1 (stereo not given),0.994,1.23,1.24,1.16 (inactive),0.895,0.858,0.0333,0.84,-0.508,0.718
CC(=O)n1cc(C(O)C2C=CC3C(=O)N(c4ccccc4)C(=O)C3N2Nc2ccccc2F)c2ccccc21 (stereo not given),1.76,-0.167,0.483,-1.68 (inactive),-0.191,-0.0798,-0.801,-0.638,-1.18,-0.551
C=CCC(OC(C)=O)[C@@H]1[C@@H](N(Cc2cccc3ccccc23)C(=O)c2ccc(-c3ccccc3)cc2)c2cc(OCCCO)ccc2N1C(=O)c1ccc2ccccc2n1 (stereo not given in full),0.0273,0.052,0.265,-0.395 (inactive),0.186,0.159,-0.0618,0.389,0.19,1.31
C=CC[C@]1(C(=O)N(C)C)COC(c2ccc(OCCCO)cc2)=N1,1.6,0.98,1.26,-0.858 (inactive),0.772,0.248,-0.737,-0.438,-0.0393,0.465
COCC1=C([C@H](O)CCc2ccccc2)[C@H](CO)n2c(=O)n(-c3ccccc3)c(=O)n2C1,-0.285,-0.412,-0.39,-1.12 (inactive),-0.187,-0.295,0.445,-0.41,0.353,0.785
C[N+](C)(C)CCCC[C@@H]1NC(=O)[C@H]2C[C@@H](C(=O)NCCCCCNC(=O)CS)[C@@H](c3ccc(O)cc3)N2C1=O,1.43,-0.0443,0.161,-0.744 (inactive),0.499,0.57,0.0872,-0.0399,0.312,0.425
C=CCC(OC(C)=O)[C@@H]1[C@@H](N(Cc2ccc(-c3cccc(C(F)(F)F)c3)o2)C(=O)Cc2ccc(F)cc2)c2cc(OCCCO)ccc2N1C(=O)c1ccc2ccccc2c1 (stereo not given in full),0.819,-0.185,0.429,-0.182 (inactive),-0.701,-1.87,-0.659,0.199,-0.0392,1.08
C=CCC(OC(C)=O)[C@@H]1[C@@H](N(Cc2ccc(-c3cccc(C(F)(F)F)c3)o2)C(=O)Cc2ccc(F)cc2)c2cc(OCCCO)ccc2N1C(=O)c1ccc2ccccc2n1 (stereo not given in full),-0.106,0.0195,0.416,-0.362 (inactive),-0.218,-1.85,-0.35,-0.281,-0.0545,1.58
CCCCN1CC=CC23O[C@@H]4C=CCOC(=O)[C@@H]4[C@H]2C(=O)N(CCO)[C@@H]3C1=O (stereo not given in full),1.58,0.125,0.537,0.499 (inactive),-1.25,-0.641,-1.54,-1.24,-1.58,-0.112
C=C(COC)/C(=C/C[C@H](OC(=O)c1ccncc1)c1cccc(OCCO)c1)c1cnc2ccccc2c1,0.691,0.199,0.293,0.0664 (inactive),1.05,1.3,0.855,1.45,0.938,1.2
